# Compounds with a hit are over-represented: about 2.4% of the library has one in this group of screens.
# CHO-K1 Ca antag: nonselective inhibitor or artifact in parental CHO-K1 cells; ATP-induced calcium, Fluo-8 fluorescence; inhibition, % at 3 µM; hit rate 0.6% among 360,000; AID 602250;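 active means inhibition above a per-plate cutoff, the plate's mean sample inhibition plus 3 SD, cut at about 24% in these data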;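 further: 0% = DMSO plus EC80 ATP and 100% = DMSO alone without ATP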
# CHO-K1 Ca ag: counter-screen for M1 agonists: effect in parental CHO-K1 cells; Fluo-8 calcium fluorescence; scaled to maximal ATP response, vehicle zero; activation, % at 3 µM; hit rate 0.48% among 360,000; AID 602248, 2012; in the data active means activation above about 15%;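 further: untransfected CHO-K1 host cells lacking M1 receptor as counterscreen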
# CHRM1 PAM: human M1 muscarinic receptor positive allosteric modulators, primary screen, CHO-K1 cells, Fluo-8 calcium fluorescence, 1536-well; Muscarinic acetylcholine receptor M1 (Homo sapiens), P11229; CHO-K1 hM1, ACh EC20; 0% = ACh EC20, 100% = maximal ACh; activation, % at 3 µM; hit rate 0.088% among 360,000; AID 588819, 2011; in the data active means activation above about 19%, passing the limit was not always enough
# Target sequence (P11229 whole entry, looked up): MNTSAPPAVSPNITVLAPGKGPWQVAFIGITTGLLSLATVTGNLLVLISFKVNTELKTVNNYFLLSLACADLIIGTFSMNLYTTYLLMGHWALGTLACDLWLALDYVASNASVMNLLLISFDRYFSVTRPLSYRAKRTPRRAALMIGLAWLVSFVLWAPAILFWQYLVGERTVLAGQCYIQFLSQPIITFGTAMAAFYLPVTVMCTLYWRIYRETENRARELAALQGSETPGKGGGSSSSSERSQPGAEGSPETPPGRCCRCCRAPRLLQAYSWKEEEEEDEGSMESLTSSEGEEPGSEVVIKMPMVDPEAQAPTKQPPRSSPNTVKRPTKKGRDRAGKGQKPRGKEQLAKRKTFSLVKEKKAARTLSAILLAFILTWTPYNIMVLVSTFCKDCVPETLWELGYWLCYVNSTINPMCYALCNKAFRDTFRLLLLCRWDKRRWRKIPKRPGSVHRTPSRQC
# CHRM1 agonist: human M1 muscarinic receptor agonists, primary screen, Fluo-8 calcium fluorescence, CHO-K1 cells, HTS. Muscarinic acetylcholine receptor M1 (Homo sapiens), P11229. CHO-K1 hM1, agonist mode; 0% DMSO, 100% acetylcholine EC100. activation, % at 3 µM. hit rate 0.33% among 360,000;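 active means activation above the run's mean compound activation plus 3 SD, cut at about 16% in these data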;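 further: peak over basal fluorescence ratio within a 140 s kinetic read after compound addition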
# CHRM1 antagonist: human M1 muscarinic receptor antagonists, primary screen, CHO-K1 cells, Fluo-8 calcium fluorescence, 1536-well; Muscarinic acetylcholine receptor M1 (Homo sapiens), P11229; CHO-K1 hM1, ACh EC80 antagonist; inhibition, % at 3 µM; hit rate 1.3% among 360,000; AID 588852, 2011;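 active means percent inhibition above its own plate's cutoff, namely the mean of that plate's compound wells plus 3 SD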;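 further: peak over basal fluorescence ratio during 140 s after agonist addition; 0% = ACh EC80 plus DMSO and 100% = DMSO alone without agonist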
# CHO-K1 Ca PAM: nonselective calcium activators in parental CHO-K1 cells, primary screen, counter-screen for M1 PAM project, cell-based, Fluo-8 calcium fluorescence, full deck, 1536-well; ATP EC20; 0% at ATP EC20, 100% at ATP max; activation, % at 3 µM; hit rate 0.02% among 360,000;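 active means activation above the run cutoff, the mean activation of all test compounds plus 3 SD, cut at about 40% in these data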;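 further: peak over basal fluorescence ratio in a 140 s read after ATP addition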
# An asterisk follows results filed as active; nt = no result shown.
SMILES,CHO-K1 Ca antag,CHO-K1 Ca ag,CHRM1 PAM,CHRM1 agonist,CHRM1 antagonist,CHO-K1 Ca PAM
CC(Oc1ccc2c(-c3ccccc3)cc(=O)oc2c1)C(=O)NC(Cc1c[nH]c2ccc(O)cc12)C(=O)O (stereo not drawn),27*,3,-10,-1,9,-15
CCN(CC)CCOC(=O)C1(c2ccc(OC)c(OC)c2)CCCC1,-16,0,-21,-8,77*,18
CCOC(=O)C1CCN(CCC(=O)Nc2cccc(Cl)c2C)CC1,-13,2,-7,13,-5,0
O=C(Nc1cccc(Cl)c1)C1CCN(C(=O)c2cccs2)CC1,-6,2,6,-1,-4,8
CCOC(=O)N1CCC(N2Cc3cccc(C(=O)NCc4ccccn4)c3C2=O)CC1,-8,1,-22,-10,28*,16
CCN(CC)C(=O)C1CCCN(Cc2ccc3c(c2)OCO3)C1 (stereo not drawn),5,-1,-4,-5,11,-5
Cc1onc(-c2c(Cl)cccc2Cl)c1C(=O)N1CCc2ccccc21,-3,1,-21,-7,68*,8
O=C1CCC/C(=N/NC(=O)c2ccc(CN3c4cccc5cccc(c45)S3(=O)=O)cc2)C1,3,1,5,19*,-7,7
CCCCNS(=O)(=O)c1cc2c3c(c1)CCN3C(=O)CC2,-12,2,10,-3,-14,22
CCN(C(=O)CSc1nnc(-c2ccccc2OC)n1N)c1c(N)n(Cc2ccccc2)c(=O)[nH]c1=O,-11,0,4,-3,-6,-3
Cn1c(N)c(C(=O)COC(=O)c2cc(S(=O)(=O)N3CCCCC3)ccc2Cl)c(=O)n(C)c1=O,-13,4,0,-9,3,18
CCN(CC)CCNC(=O)C12CC3CC(CC(C3)C1)C2,-2,0,-5,-6,9,14
CC(=O)Nc1ccc(S(=O)(=O)N(C)CC(=O)OCC(=O)N2CC(C)OC(C)C2)cc1 (stereo not drawn),-8,0,11,0,-19,14
CCc1c(C)sc(NC(=O)c2ccoc2C)c1C(N)=O,7,1,-5,-2,11,-10
COc1ccc(C(=O)OCC(=O)Nc2cccc(S(=O)(=O)N3CCCCCC3)c2)cc1[N+](=O)[O-],14,12,-20,-2,54*,-1
Cc1ccn2c(CC(C)(C)C)c(-c3ccc(F)cc3)nc2c1,-17,1,-3,-6,-6,16
CCOC(=O)C1CCCN(CC(=O)Nc2cc(C)cc(C)c2)C1 (stereo not drawn),-21,0,13,3,-18,6
Cc1ccc(CNC(=O)Cn2cnc(S(=O)(=O)N3CCC(C)CC3)c2)o1,-1,0,2,-2,-3,-7
O=C(CCCn1c(SCc2ccccc2F)nc2ccccc2c1=O)NCC1CCCO1 (stereo not drawn),-9,17*,6,-7,-1,22
Cc1cc(=O)[nH]c(-c2ccccc2OC(F)(F)F)n1,-2,18*,11,6,-11,14
CCOC(=O)C1CCCN(C(=O)CCc2nnc(-c3ccc(C(C)=O)s3)o2)C1 (stereo not drawn),-13,1,-11,29*,9,14
N#CC(c1ccc(Cl)cc1)c1ccc2c(C(F)(F)F)cc(C(F)(F)F)nc2n1 (stereo not drawn),24*,10,-5,3,22,9
COc1ccc2c(c1)C=C([C@@H]1C[C@H]3CN(c4ccccc4)C(=O)[C@]34CCCN14)CO2,-8,2,-34,-13,58*,27
CC(=O)c1cccc(NC(=O)c2c(-c3c(F)cccc3Cl)noc2C)c1,1,0,12,-2,-3,-20
CN(C)S(=O)(=O)c1cccc(COC(=O)c2cccnc2Cl)c1,19,17*,-9,1,20,-9
SMILES,CHO-K1 Ca antag,CHO-K1 Ca ag,CHRM1 PAM,CHRM1 agonist,CHRM1 antagonist,CHO-K1 Ca PAM
CCOC(=O)c1sc(NC(=O)c2ccc(S(=O)(=O)N(CC)CC)cc2)nc1C,1,1,3,-1,-3,0
N#CC1=C(N)OC2=C(CC/C2=C\c2ccccc2Cl)C1c1ccccc1Cl (stereo not drawn),0,2,-2,-3,7,-10
O=C(NNC(=S)Nc1ccc(F)cc1)C1[C@H]2CCCC[C@@H]12 (stereo partly drawn),-14,0,4,-2,-9,2
CSCC[C@H](CO)NC(=O)[C@H]1O[C@@H](n2cnc3c(N)ncnc32)[C@H](O)[C@@H]1O,-11,1,4,-3,-28,20
CCC(=O)c1ccc(OCC(O)CN2CCN(C(c3ccccc3)c3ccccc3)CC2)cc1 (stereo not drawn),-41,1,-34,-13,70*,23
CCOc1ccc(N/C(N)=N/c2nc(C)cc(C)n2)cc1,8,17*,-19,6,16,-4
Cn1ncc2c(=S)[nH]c(=S)[nH]c21,-2,0,nt,nt,nt,-2
COc1cc(S(=O)(=O)N2CCN(Cc3ccccc3)CC2)ccc1Br,48*,1,-4,-5,-9,-1
CC(=O)c1ccc(S(=O)(=O)N2CCN(C(=O)CN3C(=O)NC4(CCCC4)C3=O)CC2)cc1,7,0,14,-2,-12,6
O=C1C2C3C=CC(C3)C2C(=O)N1c1ccc(N2CCN(c3ccccn3)CC2)c([N+](=O)[O-])c1 (stereo not drawn),20,14,-17,1,39*,-13
COc1ccc(/C=C/C(=O)N(C)Cc2cccs2)cc1S(=O)(=O)N1CCOCC1,0,16*,4,-8,6,5
O=C(COC(=O)C1=NN(c2ccccc2)C(=O)CC1)NCc1ccccc1Cl,3,0,-5,-2,15,-15
O=C(NCC1CCCCC1)c1ccc2sc([C@H]3C[C@H](O)[C@@H](CO)O3)nc2c1,35*,2,8,-2,-8,-13
CCOc1ccccc1C(=O)Oc1cc(C)[nH]c(=O)c1[N+](=O)[O-],2,0,0,1,1,3
Clc1ccc(C(c2cccs2)N2CCNCC2)cc1 (stereo not drawn),2,1,-28,-3,45*,-9
COC(=O)C(/C=N/OCc1ccc([N+](=O)[O-])cc1)NC(=O)c1cccc(Cl)c1 (stereo not drawn),-2,14,4,25*,4,7

# Compound activity (PubChem)
